Screening data (PubChem)
In the library only some 4.8% were active in any assay of this set; here they are far more common.
HepG2 viability: HepG2 cytotoxicity, counter-screen for TGF-b inhibitors; 410,000 tested, 0.76% active; Potency, µM (highest dose often 46.1 µM), usual class: cytotoxic; HepG2 CAGA-GFP viability, ATP luminescence, 18 h; AID 588856
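CellTiter-Glo luminescence gave cytotoxicity after 18 hours at 37 degrees C. The cells were HepG2 CAGA-GFP in 1% FBS DMEM, stimulated with 500 pg/mL TGF-beta after compound addition. %Activity was normalised to no-cell wells (complete cell-killing) and DMSO (no toxicity), and curves were fitted and classified.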
ATXN2 expr inh: reduces ATXN2 reporter expression in HEK-293 cells. Potency, µM (doses to about 57 µM), usual class: inhibitors. 360,000 tested, 0.72% active. HEK-293 ATXN2-luciferase reporter, luminescence, 24 h. AID 1745845; note: nearly all actives have a fitted effect of over 55% in size
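ATXN2-luciferase reporter cells (luciferase flanked by upstream and downstream ATXN2 gene portions) were treated 24 h at 37 °C with compounds at up to 57 uM. SteadyGlo luminescence gave expression; GF-AFC fluorescence gave viability.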
D3 antag: D3 dopamine receptor (human) antagonism | P35462 | D3R cells, DiscoveRx beta-arrestin luminescence, antagonist mode; active compounds read low | max response, negative = inhibition, % | 360,000 tested, 2.5% active | AID 652054; in the data active = max response below about -50%; inconclusive = no clear call, values can overlap the other calls
Target sequence (P35462 whole entry, looked up): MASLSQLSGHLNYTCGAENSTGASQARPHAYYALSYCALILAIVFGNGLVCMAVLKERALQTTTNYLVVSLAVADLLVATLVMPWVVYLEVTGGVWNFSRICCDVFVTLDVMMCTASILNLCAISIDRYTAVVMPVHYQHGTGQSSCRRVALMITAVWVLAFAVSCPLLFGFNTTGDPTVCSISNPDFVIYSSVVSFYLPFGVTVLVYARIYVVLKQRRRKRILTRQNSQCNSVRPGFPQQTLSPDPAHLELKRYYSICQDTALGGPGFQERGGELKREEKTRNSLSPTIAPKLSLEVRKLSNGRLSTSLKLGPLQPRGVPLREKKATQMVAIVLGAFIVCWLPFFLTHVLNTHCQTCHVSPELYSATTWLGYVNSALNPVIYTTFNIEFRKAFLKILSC
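Cells expressing the human receptor were seeded at 1500 cells/well, incubated overnight at 37 degrees C in 5% CO2, then exposed to library compounds with dopamine controls for 90 minutes at 37 degrees C before luminescent detection.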
S2 tox: cell viability loss in ATXN counter-screen | S2 cells (HEK-293 line with an ATXN2-luciferase reporter) viability, CellTiter-Fluor protease fluorescence, 24 h | Potency, µM (titrated, usually from 56.7 µM), most hits filed as cytotoxic | 400,000 tested, 0.49% active | AID 651635; note: nearly all actives have a fitted effect of over 40% in size
D3 ag: D3 dopamine receptor (human) agonism | max activation, % | AID 652048 | 410,000 tested, 0.58% active | D3R DiscoveRx beta-arrestin cells, luminescence, 90 min; in the data active = max activation above about 30%
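Agonist mode: compounds and dopamine controls were applied to plated cells for 90 min at 37 degrees C after an overnight attachment at 1500 cells/well. Luminescent read-out followed 30 - 60 minutes at room temperature with DiscoveRx detection reagent.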
TGFb inhibitor: inhibitors of TGF-b signaling. HepG2 CAGA-GFP TGF-b/SMAD3 reporter, GFP fluorescence, 18 h; TGF-beta stimulated, 500 pg/mL final. Potency, µM (highest dose often 46.1 µM), actives largely listed as inhibitors. 410,000 tested, 1.2% active. AID 588855; note: nearly all actives have a fitted effect of over 65% in size
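HEPG2 CAGA-GFP reporter cells (1000/well, DMEM with 1% FBS) received compounds, then recombinant TGF-beta at 500 pg/mL final for 18 hours at 37 degrees C. Per-cell GFP summed per well was normalised to unstimulated and stimulated DMSO controls before curve fitting.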
Large screens that a line does not name were inactive; ! = not confirmed by another sample. Unless noted, calls come from the whole dose curve; as a rule, active = well fitted curve in the direction sought with a large enough effect; inconclusive = small, poorly fitted or top-dose-only effect, or another doubt; inactive = no such curve, though single readings can be large; an effect the other way counts as inactive or inconclusive.

CCOC(=O)c1cc2c(=O)n3ccccc3nc2n(CCCOC)c1=NC(=O)c1cc2ccccc2o1	none (no result: D3 antag)
O=c1[nH]cc(N=Cc2cc(Cl)cc(Cl)c2O)c(=O)[nH]1	D3 antag -67, TGFb inhibitor inconclusive (no result: ATXN2 expr inh, S2 tox)
COc1ccc(C)cc1NC(=O)Nc1cccc(-c2noc(C)n2)c1	none (no result: D3 antag)
O=c1[nH]c(=O)n([C@H]2C[C@H](O)[C@@H](CO)O2)cc1F	ATXN2 expr inh 7.94µM!, S2 tox inconclusive
CCN1CCN(Cc2ccc(NC(=O)c3ccc(C)c(NC(=O)c4cncc(-c5cccs5)c4)c3)cc2C(F)(F)F)CC1	HepG2 viability 10µM, ATXN2 expr inh 14µM, TGFb inhibitor inconclusive (no result: S2 tox)
Cc1ccc(C)c(NC(=O)Cn2c(=O)n(CC3CCCO3)c(=O)c3ccccc32)c1 (configuration not stated)	none (no result: D3 antag)
Cc1ccc(COc2ccsc2C(=O)NN)cc1	none (no result: S2 tox)
C=CCc1cccc(/C=N/NC(=O)C(=O)Nc2ccc(C)cc2)c1O	none (no result: S2 tox)
CCN(CC)C1CCN(C(=O)c2cnn(-c3nccc(-c4ccco4)n3)c2C(C)C)C1 (configuration not stated)	none (no result: HepG2 viability, ATXN2 expr inh, D3 antag, D3 ag, TGFb inhibitor)
Cc1onc(-c2c(Cl)cccc2Cl)c1C(=O)Cl	none (no result: HepG2 viability, D3 antag, D3 ag, TGFb inhibitor)
CCOc1ccc(CCN2C(=O)C(=O)N([C@@H](CC(C)C)CN3CCC[C@@H]3CN3C(=O)C(=O)NC[C@@H]3CC(C)C)C[C@@H]2Cc2ccccc2)cc1	ATXN2 expr inh inconclusive, TGFb inhibitor 20µM (no result: S2 tox)
COC(=O)c1nnn(CC(=O)Nc2c(C)cccc2C)c1N	none (no result: D3 antag)
CCCCN(CC)C(=O)CSc1nc2n[nH]c(C)c2c(=N)n1-c1cccc(Cl)c1	TGFb inhibitor inconclusive (no result: ATXN2 expr inh, D3 antag, S2 tox)
Cn1[nH]c(C(F)(F)F)c(C=Nc2ccc(Cl)cc2)c1=O	D3 antag -63 (no result: ATXN2 expr inh)
COc1ccc(C2C=CC(=O)CC2)c(OC)c1 (configuration not stated)	none (no result: HepG2 viability, TGFb inhibitor)
COCCNC(=O)CCCn1c(SCC(=O)c2ccc(Br)cc2)nc2c(sc3ccccc32)c1=O	none (no result: ATXN2 expr inh, D3 antag, S2 tox)
CC(C)(C)OC(=O)N(Cc1ccccc1)Cc1ccc(OCc2cccc(NC(=O)C3CC3)c2)cc1	D3 ag 65
COc1ccc(-c2ccc(OC)c([C@H]3[C@H]4C=CC[C@@H](C)[C@@H]4C(=O)N3Cc3ccccc3)c2)cc1	D3 antag -52
Cc1cccc(NC(=O)C(=O)NCC(c2cccnc2)N2CCc3ccccc3C2)c1C (configuration not stated)	none (no result: ATXN2 expr inh, D3 antag, S2 tox)
O=C(Nc1ccc(F)c(Cl)c1)Nc1csc2ccccc12	HepG2 viability 13µM, TGFb inhibitor inconclusive
O=C(COc1ccc(/C=N/NC(=O)c2ccccc2O)cc1)Nc1ccc([N+](=O)[O-])cc1	S2 tox inconclusive, D3 ag 41
C=CCc1cccc(/C=N/NC(=O)c2ccc3nc[nH]c3c2)c1O	ATXN2 expr inh 10µM
CC(=O)c1ccc(-c2ccc(C(=O)Nc3nc(-c4ccccn4)cs3)o2)cc1	TGFb inhibitor 13µM
NC[C@H](Cc1ccccc1)NCCCCC1CCCCC1	D3 antag inconclusive
O=C(NC(=S)Nc1cccc(F)c1)c1cccc([N+](=O)[O-])c1	D3 antag -51.4 (no result: ATXN2 expr inh)
CS(=O)(=O)N(CC(O)CON=C1c2ccccc2-c2ccccc21)c1ccc(F)cc1 (configuration not stated)	ATXN2 expr inh inconclusive, TGFb inhibitor 18µM
O=C(CSc1nc2ccccc2c(=O)n1CCCN1CCOCC1)Nc1ccc(F)c(Cl)c1	ATXN2 expr inh inconclusive, S2 tox inconclusive
Oc1ccc(/C=N/Nc2nc(N3CCCCCC3)nc(N3CCCCCC3)n2)c(O)c1	ATXN2 expr inh inconclusive, S2 tox inconclusive, D3 ag 37.2, TGFb inhibitor inconclusive
Cn1cc(-c2ccc3nnc(Sc4ccc5ncccc5c4)n3n2)cn1	none (no result: HepG2 viability, D3 antag, S2 tox, D3 ag, TGFb inhibitor)
NC(Cc1ccc(Cl)cc1)c1csc(Nc2cc(Oc3ccccc3)ncn2)n1 (configuration not stated)	TGFb inhibitor inconclusive (no result: S2 tox)
COc1cccc(CNC(=O)CCc2c(C)nc3c(c(C)nn3-c3ccc(C)c(C)c3)c2C)c1	none (no result: D3 antag)
COc1ccc(NC(=S)NC(NC(=O)c2cccc(C)c2)C(Cl)(Cl)Cl)c([N+](=O)[O-])c1 (configuration not stated)	D3 antag -82
CCOc1cc(C(=O)NCC(c2ccc(N(C)C)cc2)N2CCOCC2)cc(OCC)c1OCC (configuration not stated)	none (no result: ATXN2 expr inh, D3 antag, S2 tox)
Cc1ncnc2nc[nH]c12	TGFb inhibitor inconclusive (no result: ATXN2 expr inh, D3 antag, S2 tox, D3 ag)
CCN(CC)C(=O)[C@H]1C[C@H](CC(=O)NCCCOC)C(=O)N2CCc3c([nH]c4cc(-c5ccco5)ccc34)[C@]12C	none
